Assay results taken from PubChem BioAssay (Tox21).
Records with an inconclusive call do not appear. Active and inactive are the calls of the source. Unless noted, calls come from the whole dose curve; as a rule, active = well fitted curve in the direction sought with a large enough effect in the repeat runs; inconclusive = weak or mixed curves; inactive = no such curve, though single readings can be large; an effect the other way counts as inactive or inconclusive.

Legend:
[1] = qHTS assay to identify small molecule agonists of the peroxisome proliferator-activated receptor delta (PPARd) signaling pathway - cell viability counter screen (AID 743211); note: nearly all actives have a fitted effect of over 55% in size; note: potency is the fitted concentration of half-maximal effect
Procedure, shortened: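 Tox21 library compounds, delivered in DMSO, were incubated 17 h with PPARd-bla HEK293H cells; cytotoxicity was taken from CellTiter-Glo luminescence read 30 min after reagent addition.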

[2] = biological target: Peroxisome proliferator-activated receptor delta (Homo sapiens) (UniProt Q03181); experiment: qHTS assay to identify small molecule agonists of the peroxisome proliferator-activated receptor delta (PPARd) signaling pathway (AID 743212; calls by dose curve)
Procedure, shortened: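 HEK293H UAS-bla reporter cells, human PPARd system; compounds delivered in DMSO after 5 h plating, then at 37 C. Beta-lactamase FRET read, 2 h RT substrate step.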

[3] = qHTS assay to identify small molecule antagonists of the peroxisome proliferator-activated receptor delta (PPARd) signaling pathway - cell viability counter screen (AID 743213); note: nearly all actives have a fitted effect of over 50% in size; note: potency is the fitted concentration of half-maximal effect
Procedure, shortened: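 HEK293H cells with the PPARd UAS-bla reporter, co-treated 17 h at 37 C with compounds and L165041 (300 nM final), were lysed with CellTiter-Glo. Luminescence indicated viable cell content.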

[4] = biological target: Peroxisome proliferator-activated receptor delta (Homo sapiens) (UniProt Q03181); experiment: qHTS assay to identify small molecule antagonists of the peroxisome proliferator-activated receptor delta (PPARd) signaling pathway (AID 743215; active = well fitted inhibition curve with a large enough effect in the signal ratio in the repeat runs, not every such curve was filed as active; the % refers to the signal ratio;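 note: cells stimulated with agonist L165041 at 300 nM final during compound exposure; series mostly up to about 62 µM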)
Procedure, shortened: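 Inhibition of L165041-driven (300 nM final) PPARd signaling is scored in HEK293H UAS-bla cells. Exposure lasts 17 h at 37 C; beta-lactamase activity is then read by FRET substrate fluorescence after 2 h at room temperature.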

[5] = qHTS assay to identify small molecule antagonists of the farnesoid-X-receptor (FXR) signaling pathway - cell viability counter screen (AID 743221; active = well fitted cell-killing curve with a large enough effect in the repeat runs, not every such curve was filed as active; note: nearly all actives have a fitted effect of over 50% in size; note: potency is the fitted concentration of half-maximal effect)
Procedure, shortened: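 Cytotoxicity is taken from ATP luminescence (CellTiter-Glo, 30 min, room temperature) in FXR-bla HEK 293T cells previously incubated 16 h at 37 C with compound and chenodeoxycholic acid at 50 uM final.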

[6] = biological target: Vitamin D3 receptor (Homo sapiens) (UniProt P11473); experiment: qHTS assay to identify small molecule agonists of the vitamin D receptor (VDR) signaling pathway (AID 743222; calls by dose curve)
Procedure, shortened: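 Quantitative HTS agonist-mode screen: compounds in DMSO were pin-transferred onto VDR-bla cells and incubated 16 h at 37C, 5% CO2. Reporter activity was detected with LiveBLAzer B/G FRET substrate after 2 h at room temperature.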

[7] = biological target: Vitamin D3 receptor (Homo sapiens) (UniProt P11473); experiment: qHTS assay to identify small molecule antagonists of the vitamin D receptor (VDR) signaling pathway (AID 743223; active = well fitted inhibition curve with a large enough effect in the signal ratio in the repeat runs, not every such curve was filed as active; the % refers to the signal ratio)
Procedure, shortened: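 Quantitative HTS in VDR-bla reporter cells stimulated with 1alpha,25-dihydroxyvitamin D3, 3 nM final. Compound exposure 16 h, 37C, 5% CO2. Read-out: beta-lactamase FRET substrate fluorescence, 2 h RT.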

[8] = qHTS assay to identify small molecule agonists of the farnesoid-X-receptor (FXR) signaling pathway - cell viability counter screen (AID 743218); note: nearly all actives have a fitted effect of over 45% in size; note: potency is the fitted concentration of half-maximal effect
Procedure, shortened: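 Cytotoxicity counter-screen run in parallel, same wells: FXR-UAS-bla HEK 293T cells dosed 16 h at 37 C, viability read by CellTiter-Glo luminescence after 30 min at room temperature.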

[9] = biological target: Bile acid receptor (Homo sapiens) (UniProt Q96RI1); experiment: qHTS assay to identify small molecule antagonists of the farnesoid-X-receptor (FXR) signaling pathway (AID 743217; active = well fitted inhibition curve with a large enough effect in the signal ratio in the repeat runs, not every such curve was filed as active; the % refers to the signal ratio)
Procedure, shortened: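 Antagonist mode against 50 uM (final) chenodeoxycholic acid stimulation in FXR-bla HEK 293T cells, 16 h at 37 °C. Inhibition detected as reduced beta-lactamase activity via LiveBLAzer B/G FRET fluorescence after 2 h at room temperature.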

[10] = biological target: Bile acid receptor (Homo sapiens) (UniProt Q96RI1); experiment: qHTS assay to identify small molecule agonists of the farnesoid-X-receptor (FXR) signaling pathway (AID 743220; active = well fitted activation curve with a large enough effect in the signal ratio in the repeat runs, not every such curve was filed as active; the % refers to the signal ratio)
Procedure, shortened: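 Beta-lactamase reporter under UAS control in GeneBLAzer FXR HEK 293T cells (5000/well) measured with LiveBLAzer FRET substrate after 2 h at room temperature. Compound exposure lasted 16 h at 37C.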
% is set by controls: 0 for no effect and ±100 for the full control effect.

Chain of Bile acid receptor (Homo sapiens) (Q96RI1 whole entry, looked up): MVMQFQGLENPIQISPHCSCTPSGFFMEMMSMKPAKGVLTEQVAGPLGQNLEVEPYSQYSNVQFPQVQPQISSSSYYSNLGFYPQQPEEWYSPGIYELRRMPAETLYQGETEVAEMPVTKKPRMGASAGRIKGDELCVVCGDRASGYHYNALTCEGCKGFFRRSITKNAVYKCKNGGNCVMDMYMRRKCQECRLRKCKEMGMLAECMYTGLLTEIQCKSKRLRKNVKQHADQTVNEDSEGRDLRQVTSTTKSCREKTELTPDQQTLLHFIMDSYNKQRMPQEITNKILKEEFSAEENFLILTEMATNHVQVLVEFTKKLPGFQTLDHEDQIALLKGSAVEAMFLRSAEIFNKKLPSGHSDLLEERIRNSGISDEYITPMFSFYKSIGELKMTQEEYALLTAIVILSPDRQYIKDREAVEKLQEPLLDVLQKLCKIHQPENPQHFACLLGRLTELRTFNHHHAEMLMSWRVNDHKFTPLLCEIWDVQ
Chain of Vitamin D3 receptor (Homo sapiens) (P11473 whole entry, looked up): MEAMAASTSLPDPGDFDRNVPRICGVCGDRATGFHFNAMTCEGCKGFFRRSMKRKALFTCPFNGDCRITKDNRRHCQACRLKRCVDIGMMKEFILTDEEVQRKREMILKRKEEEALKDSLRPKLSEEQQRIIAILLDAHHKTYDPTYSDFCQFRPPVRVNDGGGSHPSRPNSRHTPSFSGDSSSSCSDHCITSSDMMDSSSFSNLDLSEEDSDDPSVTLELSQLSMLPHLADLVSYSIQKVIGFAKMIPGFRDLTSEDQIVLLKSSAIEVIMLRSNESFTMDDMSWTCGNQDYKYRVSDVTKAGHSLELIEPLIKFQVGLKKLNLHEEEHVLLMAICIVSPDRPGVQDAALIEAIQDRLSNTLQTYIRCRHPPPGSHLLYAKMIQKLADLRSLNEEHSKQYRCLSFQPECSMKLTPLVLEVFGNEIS
Chain of Peroxisome proliferator-activated receptor delta (Homo sapiens) (Q03181 whole entry, looked up): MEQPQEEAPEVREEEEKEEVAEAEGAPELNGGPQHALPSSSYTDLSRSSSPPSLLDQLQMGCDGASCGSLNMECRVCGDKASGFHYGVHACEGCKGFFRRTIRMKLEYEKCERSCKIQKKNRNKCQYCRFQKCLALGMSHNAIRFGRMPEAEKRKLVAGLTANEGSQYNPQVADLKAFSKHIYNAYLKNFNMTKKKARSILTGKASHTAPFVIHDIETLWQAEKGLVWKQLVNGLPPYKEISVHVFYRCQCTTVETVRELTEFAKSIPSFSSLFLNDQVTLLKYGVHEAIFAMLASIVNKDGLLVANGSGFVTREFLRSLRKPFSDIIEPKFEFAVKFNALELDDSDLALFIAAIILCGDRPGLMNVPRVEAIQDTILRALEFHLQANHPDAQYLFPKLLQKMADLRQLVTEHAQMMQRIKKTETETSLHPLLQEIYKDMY

CC(CC=O)c1ccccc1 (centres undefined)
inactive: Potency [1] | Potency [2] | Potency [3] | Potency [4] | Potency [5] | Potency [6]

O=[N+]([O-])c1cccc(S(=O)(=O)O)c1
inactive: Potency [1] | Potency [2] | Potency [3] | Potency [4] | Potency [5]

COc1cc2c(cc1OC)C(C(C(=O)N(CCc1ccc(OC)c(OC)c1OC)CCc1ccc(OC)c(OC)c1OC)c1ccccc1)=NCC2 (centres undefined)
inactive: Potency [1] | Potency [2] | Potency [3] | Potency [4] | Potency [5] | outcome [7]

OCCNCc1ccccc1
inactive: Potency [1] | Potency [2] | Potency [3] | Potency [4] | Potency [8] | Potency [5] | Potency [6]

Cc1c(N)cccc1[N+](=O)[O-]
inactive: Potency [1] | Potency [2] | Potency [3] | Potency [4] | Potency [8] | Potency [5]

c1ccc(CNCCNCc2ccccc2)cc1
inactive: Potency [1] | Potency [2] | Potency [3] | Potency [4] | Potency [8] | Potency [5] | outcome [7]

C/C(=C(\CCOP(=O)(O)O)SC(=O)c1ccccc1)N(C=O)Cc1cnc(C)nc1N
inactive: activity change, negative = cytotoxicity [1] 2.72% [at 5.95 µM] | activation [2] -1.46% [at 5.95 µM] | viability change, negative = cytotoxic [3] 1.06% [at 6.26 µM] | ratio activity, negative = inhibition [4] 6.78% [at 6.26 µM] | viability change, negative = cytotoxic [8] 3.54% [at 5.95 µM] | activity change, negative = cytotoxicity [5] 0.132% [at 5.95 µM] | activation [6] -0.529% [at 6.01 µM]

O=C1OC(=O)C2C3C=CC(C3)C12 (centres undefined)
inactive: Potency [1] | Potency [2] | Potency [3] | Potency [4] | Potency [8] | Potency [5] | outcome [7]

CC(C)(COC(=O)c1ccccc1)COC(=O)c1ccccc1
inactive: Potency [1] | Potency [2] | Potency [3] | Potency [4] | Potency [8] | Potency [5] | Potency [6]

NCC(=O)O
inactive: Potency [1] | Potency [2] | Potency [3] | Potency [4] | Potency [5]

O=C(O)c1ccc(S(=O)(=O)O)cc1C(=O)O
inactive: Potency [1] | Potency [2] | Potency [3] | Potency [4] | Potency [8] | Potency [5] | Potency [6]

c1ccc(-c2ccccn2)nc1
inactive: Potency [1] | Potency [2] | Potency [3] | Potency [4] | Potency [8] | Potency [5] | Potency [6]

ClCCOCCOCCCl
inactive: Potency [1] | Potency [2] | Potency [3] | Potency [4] | Potency [8] | Potency [5] | outcome [7]

CC(C)(O)c1ccc(CNC(=O)c2cccnc2Oc2ccc(F)cc2)cc1
inactive: Potency [1] | Potency [2] | Potency [3] | Potency [4] | Potency [8] | Potency [5]

CN1Cc2cc(C(=O)N3CCC(C4CCNCC4)CC3)ccc2NC(CC(=O)O)C1=O (centres undefined)
inactive: Potency [1] | Potency [2] | Potency [3] | Potency [4] | Potency [8] | Potency [5]

Cc1ncc(CO)c(C=O)c1O
inactive: Potency [1] | Potency [2] | Potency [3] | Potency [4] | Potency [8] | Potency [5] | Potency [6]

COc1ccnc(CS(=O)c2nc3ccc(OC(F)F)cc3[nH]2)c1OC (centres undefined)
inactive: Potency [1] | Potency [2] | Potency [3] | Potency [4] | Potency [8] | Potency [5]

CCCCCCCCO[C@@H]1O[C@H](CO)[C@@H](O)[C@H](O)[C@H]1O
inactive: Potency [1] | Potency [2] | Potency [3] | Potency [9] | Potency [8] | Potency [10] | Potency [5]

CCCCCCCCCCO[C@@H]1O[C@H](CO)[C@@H](O)[C@H](O)[C@H]1O
inactive: Potency [1] | Potency [2] | Potency [4] | Potency [8] | Potency [5] | Potency [6] | outcome [7]

C=C(C)C(=O)OCC
inactive: Potency [1] | Potency [2] | Potency [4] | Potency [8] | Potency [10] | Potency [5] | outcome [7]

CN(Cc1ccc(C(C)(C)C)cc1)Cc1cccc2ccccc12
active: Potency [1] 29.8 µM | Potency [3] 23.7 µM
inactive: Potency [4] | Potency [10] | outcome [7]

COc1ccc(C(=O)c2ccc(OC)cc2O)c(O)c1
inactive: Potency [1] | Potency [2] | Potency [8] | Potency [5] | Potency [6]

COc1ccc(C)cc1[N+](=O)[O-]
inactive: Potency [1] | Potency [3] | Potency [9] | Potency [8] | Potency [10] | Potency [5]

O=C(O)CC(=O)C(=O)O
inactive: Potency [1] | Potency [3] | Potency [9] | Potency [8] | Potency [10] | Potency [5]

OCCN1CCN(CCCN2c3ccccc3C=Cc3ccccc32)CC1
inactive: Potency [1] | Potency [2] | Potency [8] | outcome [7]

C[C@H]1C[C@H]2[C@@H]3CCC4=CC(=O)C=C[C@]4(C)[C@@]3(Cl)[C@@H](O)C[C@]2(C)[C@@]1(O)C(=O)CO
inactive: Potency [1] | Potency [2] | Potency [4] | Potency [8] | Potency [5] | outcome [7]

O[C@@H](COc1cccc2ncccc12)CN1CCN(C2c3ccccc3[C@@H]3[C@H](c4ccccc42)C3(F)F)CC1 (some centres undefined)
inactive: Potency [2]
active: Potency [1] 9.44 µM | Potency [3] 23.7 µM | Potency [8] 15 µM | Potency [5] 21.1 µM

O=C1CCCCCCCCCCCC(=O)OCCO1
inactive: Potency [1] | Potency [2] | Potency [3] | Potency [5] | Potency [6]

CC(=O)OC[C@H]1O[C@@H](n2ncc(=O)[nH]c2=O)[C@H](OC(C)=O)[C@@H]1OC(C)=O
inactive: Potency [1] | Potency [2] | Potency [3] | Potency [8] | Potency [10] | Potency [6]

Cc1cc(C(=O)O)ccc1[N+](=O)[O-]
inactive: Potency [1] | Potency [2] | Potency [4] | Potency [8] | Potency [6]

O=C(O)c1nc(Cl)c(Cl)c(Cl)c1Cl
inactive: Potency [1] | Potency [2] | Potency [4] | Potency [8] | Potency [5]

CCCCCCCCCOS(=O)(=O)O
inactive: Potency [1] | Potency [3] | Potency [4] | Potency [8] | Potency [5] | Potency [6]
